The OligoGym collection
Also: reference of the scale not given here.

Each sequence was assayed against CLDN23 (assay: pooled miR-30 sensor sort-seq; sequence = guide strand). Conditions: shRNA.
Sequence TGGATGGTGCTGACGCTGCTGC has a sensor-assay potency score (higher = more potent) of -1.17.
TAGTACTTGATGGCGGGCGCCA was tested, and the sensor-assay potency score (higher = more potent) was -1.32.
ATGGTGCTGACGCTGCTGCGGC gave a sensor-assay potency score (higher = more potent) of -1.77.
TACAACTCCACGTCCACTGGCT was tested, and the sensor-assay potency score (higher = more potent) was 0.00465.
TTGGGCTCGTCCTGCCAGCAGC gave a sensor-assay potency score (higher = more potent) of -1.78.
TGGCCGTCGCTGTAGTACTTGA showed a sensor-assay potency score (higher = more potent) of -1.77.
Work on AAGTTGGGCTCGTCCTGCCAGC yielded a sensor-assay potency score (higher = more potent) of -1.5.
For TCGCTGTAGTACTTGATGGCGG, the sensor-assay potency score (higher = more potent) was -1.12.
TTGGATGGTGCTGACGCTGCTG showed a sensor-assay potency score (higher = more potent) of -0.0148.
With TGTAGCTGACCTGCACCGTGAC the sensor-assay potency score (higher = more potent) was -0.702.
TTGAGCAGGAGCCCGCAGGGCG gave a sensor-assay potency score (higher = more potent) of -1.37.
In the case of TTGGTGTAGGCCTTGGGCCGCG, the sensor-assay potency score (higher = more potent) is reported as -1.14.

What follows are sequences tested against CLDN6 in the same assay as above. Conditions: shRNA.
ATGACAAAGACAATCCCAGAGG was tested, and the sensor-assay potency score (higher = more potent) was -1.76.
With TAGACCAGCAAGCCGAACAGGG the sensor-assay potency score (higher = more potent) was -0.8.
Sequence TTCTCCTCCACACAGGTGGTAC has a sensor-assay potency score (higher = more potent) of -1.81.
With TTTGTTAACAGATCATTTGTTT the sensor-assay potency score (higher = more potent) was 0.0812.
Work on TAGAAGTCCCGGATGATGGCAT yielded a sensor-assay potency score (higher = more potent) of 0.0775.
In the case of TAGCGGGCCATGTAATGGCTGG, the sensor-assay potency score (higher = more potent) is reported as -1.06.
ACAAAGACAATCCCAGAGGTGA showed a sensor-assay potency score (higher = more potent) of -0.71.
In the case of TTGGGCCTCAGCCACCAGGGGG, the sensor-assay potency score (higher = more potent) is reported as -1.51.
In the case of TTTGATAAAAATGTGAGTGTAA, the sensor-assay potency score (higher = more potent) is reported as 0.357.
TCCACACAGGTGGTACACTTGG showed a sensor-assay potency score (higher = more potent) of -1.58.
In the case of AATCCCAGAGGTGAGCACCAGG, the sensor-assay potency score (higher = more potent) is reported as -1.46.
With ATTAGCGTCAGGACCCCTGAGA the sensor-assay potency score (higher = more potent) was -0.855.

Each sequence was assayed against CLDN9 in the same assay as above. Conditions: shRNA.
With TCCACACACGTGGTACACTGGG the sensor-assay potency score (higher = more potent) was -1.23.
In the case of TTGTAGAAGTCCTGGATGATGG, the sensor-assay potency score (higher = more potent) is reported as -1.14.
Sequence TTGCACTGCATCTGGCCCGTGC has a sensor-assay potency score (higher = more potent) of -0.338.
ATGAGCACCAGGATGCCGGCGA was tested, and the sensor-assay potency score (higher = more potent) was -0.538.
With TCGTCCTCCACACACGTGGTAC the sensor-assay potency score (higher = more potent) was -1.58.
ATGATGGCGTGCGCCGTCCAGC was tested, and the sensor-assay potency score (higher = more potent) was -1.9.
In the case of TTCGTCCTCCACACACGTGGTA, the sensor-assay potency score (higher = more potent) is reported as -0.498.
With TTGTCCAGTCCAGATGCACCCG the sensor-assay potency score (higher = more potent) was -0.545.
Work on TTTGGAGCCAACGAGCTGCTGC yielded a sensor-assay potency score (higher = more potent) of -0.374.
In the case of TAGCCCAGCCGAGGTCCGCGGG, the sensor-assay potency score (higher = more potent) is reported as -1.28.
TAGAAGTCCTGGATGATGGCGT gave a sensor-assay potency score (higher = more potent) of 0.302.

What follows are sequences tested against CLEC9A in the same assay as above. Conditions: shRNA.
In the case of TCACAAGACAGCATGCTCCTGA, the sensor-assay potency score (higher = more potent) is reported as 0.87.
With TAGCTGACTGGGATCTCTCTGC the sensor-assay potency score (higher = more potent) was -0.395.
Work on TAAACAATTCTCTTGACTGGTG yielded a sensor-assay potency score (higher = more potent) of -0.135.
Work on TTAAACAATTCTCTTGACTGGT yielded a sensor-assay potency score (higher = more potent) of -0.125.
